Results reported in the supplement of paper PMC13380429.
A number with no mark means an inactive call.

System: Vero E6 infected with SARS-CoV-2
Assay: inhibition of SARS-CoV-2 cytopathic effect; higher = more antiviral protection, active = above 15
Conditions: 48 h

Compound	inhibition of SARS-CoV-2 cytopathic effect (1 nM)	inhibition of SARS-CoV-2 cytopathic effect (8.33 nM)	inhibition of SARS-CoV-2 cytopathic effect (100 nM)	inhibition of SARS-CoV-2 cytopathic effect (833.33 nM)	inhibition of SARS-CoV-2 cytopathic effect (10000 nM)
CS(=O)(=O)c1ccc(Cn2c3c(c4cc(F)cc(F)c42)CCCC3CC(=O)O)cc1 (stereo not given)	0.13%	-0.29%	-0.12%	1.36%	-1.55%
C#C[C@]1(O)CC[C@H]2[C@@H]3CCC4=CC(=NO)CC[C@@H]4[C@H]3CC[C@@]21CC (mixture of isomers) [norelgestromin]	-0.39%	-1.06%	1.68%	2.43%	2.14%
O=C(O)c1cc(O)c2ccc(Cl)cc2n1 [7-chlorokynurenic-acid]	1.64%	1.28%	1.02%	1.24%	1.89%
O=C(CCCN1CCC(O)(c2ccc(Br)cc2)CC1)c1ccc(F)cc1 [bromperidol]	3.91%	3.53%	2.65%	-0.17%	-3.61%
COc1cc([C@@H]2c3cc4c(cc3[C@@H](O[C@@H]3O[C@@H]5CO[C@@H](C)O[C@H]5[C@H](O)[C@H]3O)[C@H]3COC(=O)[C@H]23)OCO4)cc(OC)c1OP(=O)(O)O [etoposide-phosphate]	-3.4%	-1.24%	-0.75%	-0.98%	1.67%
CN(C)c1nc(N(C)C)nc(N(C)C)n1 [altretamine]	2.31%	-1.41%	0.54%	-0.29%	2.53%
COC(=O)N[C@H](C(=O)N1CC2(CC2)C[C@H]1c1nc(-c2ccc3c(c2)C(F)(F)c2cc(-c4ccc5[nH]c([C@@H]6[C@H]7CC[C@H](C7)N6C(=O)[C@@H](NC(=O)OC)C(C)C)nc5c4)ccc2-3)c[nH]1)C(C)C [ledipasvir]	-1%	1.14%	-1.6%	-5.39%	-5.41%
CC(=O)N1N=C(c2ccc(N)cc2)c2cc3c(cc2C[C@H]1C)OCO3 [talampanel]	-0.4%	0.84%	0.91%	1.19%	1.16%
Oc1cc(CNC(=S)/C=C/c2cc(O)c(O)c(Br)c2)cc(O)c1O	0.9%	0.99%	2.87%	5.44%	19.8% (active)
C/C(=N\NC(=O)[C@@H]1C(=O)NC[C@H]1c1ccccc1)c1cccc(Br)c1	-1.05%	1.12%	1.69%	-2.01%	-2.3%
Cc1cc2c(cc1C(F)(F)F)N(C(=O)Nc1ccc(Oc3cccnc3C)nc1)CC2	0.45%	0.15%	-0.25%	0.74%	-2.31%
COc1ccc(CCNCC(O)COc2cccc(C)c2)cc1OC (stereo not given) [bevantolol]	-3.29%	-3.57%	-4.47%	-3.25%	-5.37%
OC[C@H]1O[C@H](O[C@]2(CCl)O[C@H](CCl)[C@@H](O)[C@@H]2O)[C@H](O)[C@@H](O)[C@H]1Cl [sucralose]	0.95%	0.58%	0.66%	-0.54%	-0.48%
C[C@]12CC[C@@H]3c4ccc(O)cc4CC[C@H]3[C@@H]1CCC2=O [estrone]	1.09%	1.93%	-0.92%	0.5%	2.53%
CN1CCN(c2ccc(C(=O)Nc3n[nH]c4ccc(Cc5cc(F)cc(F)c5)cc34)c(NC3CCOCC3)c2)CC1 [entrectinib]	4%	2.95%	-2.01%	-2.36%	-12.4%
O=C1NC(c2ccccc2)(c2ccccc2)C(=O)N1COP(=O)(O)O [fosphenytoin]	2.33%	4.09%	13.5%	1.24%	-0.44%
CCCCCCCCCCCCCCOC(=O)c1cccnc1 [myristyl-nicotinate]	0.94%	2.86%	0.68%	1.76%	1.2%
C#Cc1cncc([C@@H]2CCCN2C)c1 [altinicline]	-3.46%	-2.16%	-1.9%	-2.32%	0.92%
O=C(O)Cn1nnc(-c2cc(N3CCC(Oc4cc(F)ccc4Br)CC3)no2)n1	-0.51%	-0.71%	1.39%	-0.54%	1.73%

Compound	inhibition of SARS-CoV-2 cytopathic effect (1 nM)	inhibition of SARS-CoV-2 cytopathic effect (8.33 nM)	inhibition of SARS-CoV-2 cytopathic effect (100 nM)	inhibition of SARS-CoV-2 cytopathic effect (833.33 nM)	inhibition of SARS-CoV-2 cytopathic effect (10000 nM)
CC1(C)Oc2ccc(C#N)cc2[C@H](N(Cc2ncc[nH]2)c2ccc(Cl)cc2)[C@H]1O	0.45%	-1.34%	1.85%	2.7%	-1.77%
CC[C@H]1OC(=O)[C@@](C)(F)C(=O)[C@H](C)[C@@H](O[C@@H]2O[C@H](C)C[C@H](N(C)C)[C@H]2O)[C@](C)(OC)C[C@@H](C)C(=O)[C@H](C)[C@H]2N(CCCCn3cc(-c4cccc(N)c4)nn3)C(=O)O[C@]12C [solithromycin]	0.98%	0.59%	0.05%	-0.9%	-4.38%
O=C(O)c1cn(C2CC2)c2cc(N3CCNCC3)c(F)cc2c1=O [ciprofloxacin]	-2.01%	-1.59%	0.61%	-0.98%	-2.99%
COc1ccc2c(c1OC)C(=O)O[C@@H]2[C@H]1c2cc3c(cc2CCN1C)OCO3 [hydrastine-(1R,9S)]	2.12%	0.73%	1.14%	1.33%	-0.76%
COc1ncc2cc(C(=O)Nc3cc(C(=O)NCc4cccc(Cl)c4)ccc3Cl)c(=O)[nH]c2n1	-2.51%	1.46%	0.99%	0.54%	2.62%
C[C@H]1C[C@H]2[C@@H]3CCC4=CC(=O)C=C[C@]4(C)[C@@]3(Cl)[C@@H](O)C[C@]2(C)[C@@]1(O)C(=O)CO [beclomethasone]	-6.12%	-1.77%	0.28%	-4.99%	-2.5%
Nc1ccc(S(=O)(=O)c2ccc(N)cc2)cc1 [dapsone]	-2.51%	2.16%	0.46%	11.1%	1.03%
O=C1NCN(c2ccccc2)C12CCN(CC1COc3ccccc3O1)CC2 (stereo not given) [spiroxatrine]	-0.76%	0.74%	1.03%	0.28%	0.38%
Cc1nc2cnc3ccc(C#Cc4cccnc4)cc3c2n1-c1ccc(C(C)(C)C#N)cc1	-1.65%	8.23%	-1.48%	-1.07%	-1.26%
Nc1ccc([As](=O)(O)O)cc1 [arsanilic-acid]	0.07%	1.05%	-1.33%	-2.25%	-0.8%
NCCNc1ccc(NCCN)c2c1C(=O)c1ccncc1C2=O [pixantrone]	-1.68%	0.16%	-1.63%	1.22%	1.13%
CN1CCC2=C(C1)C(c1ccccc1)c1ccccc12 (stereo not given) [phenindamine]	-1.14%	-0.54%	0.73%	2.57%	1.5%
NS(=O)(=O)c1ccc(C(=O)O)cc1 [carzenide]	-1.83%	-0.09%	0.05%	2.39%	-0.52%
O=C(O)CCCNC(=O)c1cccnc1 [pikamilone]	0.18%	-2.74%	-0.01%	0.63%	-1.86%
CC[C@@H]1/C=C(\C)C[C@H](C)C[C@H](OC)[C@H]2O[C@@](O)(C(=O)C(=O)N3CCCC[C@H]3C(=O)O[C@H](/C(C)=C/[C@@H]3CC[C@@H](O)[C@H](OC)C3)[C@H](C)[C@@H](O)CC1=O)[C@H](C)C[C@@H]2OC [ascomycin]	1.02%	2.65%	2.8%	2.76%	1.33%
CCCCCNCC(N)=O [milacemide]	1.56%	-1.78%	2.01%	2.58%	-0.4%
c1cc(Cc2cnc[nH]2)ccn1 [immethridine]	0.32%	2.15%	0.76%	4.67%	1.99%
Fc1ccc2nc(CCC#Cc3ccccn3)cn2c1 [dipraglurant]	0.01%	0.17%	0.87%	1.2%	2.02%
N[C@@H](CCC(=O)N[C@@H](CS)C(=O)NCC(=O)O)C(=O)O [glutathione]	0.94%	0.93%	1.6%	-0.69%	1.39%
